Among the data in PubChem BioAssay (Tox21) are Potency and outcome values, retold here.

Assay [1] in a line: qHTS assay to identify small molecule antagonists of the estrogen receptor alpha (ER-alpha) signaling pathway using the BG1 cell line in the presence of 0.1 nM 17-beta-estradiol - cell viability counter screen (AID 1259241). Further: nearly all actives have a fitted effect of over 40% in size. Further: potency means the concentration at half of the fitted maximal effect. The essentials: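 CellTiter-Fluor read (30 min, 37C) on ER-alpha/ERE-luc VM7Luc4E2 cells; 22 hr compound treatment; agonist 0.1 nM E2 final; same-well multiplex.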
(qHTS replaces the single test concentration by a dilution series.)

Assay [2] in a line: qHTS assay to identify small molecule antagonists of the androgen receptor (AR) signaling pathway using the MDA cell line in the presence of 0.5 nM R1881 - cell viability counter screen (AID 1259242). Further: nearly all actives have a fitted effect of over 45% in size. Further: potency means the concentration at half of the fitted maximal effect. Summed up:
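R1881 at 0.5 nM final stimulated MDA-kb2 cells during 16 hr compound treatment at 37C. Cytotoxicity read: CellTiter-Fluor fluorescence after 30 min.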

Assay [3] has as its target Androgen receptor (Homo sapiens) (UniProt P10275). Description: qHTS assay to identify small molecule antagonists of the androgen receptor (AR) signaling pathway using the MDA cell line in the presence of 0.5 nM R1881 (AID 1259243). Further: nearly all actives have a fitted effect of over 50% in size. Further: potency means the concentration at half of the fitted maximal effect. The essentials:
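We exposed MDA-kb2 cells to compounds under 0.5 nM R1881 stimulation for 16 hr at 37C and quantified MMTV-driven luciferase by luminescence.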

The target in assay [4] is Estrogen receptor (Homo sapiens) (UniProt P03372). Briefly: qHTS assay to identify small molecule antagonists of the estrogen receptor alpha (ER-alpha) signaling pathway using the BG1 cell line in the presence of 0.1 nM 17-beta-estradiol (AID 1259244). Further: nearly all actives have a fitted effect of over 50% in size. Further: potency means the concentration at half of the fitted maximal effect. The essentials: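 VM7Luc4E2; 4xERE-luciferase; 0.1 nM E2 final; 22 h co-incubation, 37C; ONE-Glo luminescence after 30 min at room temperature.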

A short description of assay [5]: qHTS assay to identify small molecule HDAC inhibitors (AID 1259364). Further: potency means the concentration at half of the fitted maximal effect.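 Further: wild-type HCT-116 cells with endogenous class I/II HDAC activity; nearly all actives have a fitted effect of over 45% in size.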 Summed up: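 Relative class I and II HDAC activity is taken from the luminogenic signal in HCT-116 cells, with compound exposure 2 hr and reagent development 30 min at room temperature.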
The nature of assay [6]: qHTS assay to identify small molecule HDAC inhibitors - cell viability counter screen (AID 1259365). Further: series mostly up to about 92 µM; nearly all actives have a fitted effect of over 50% in size. Summed up:
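To flag cytotoxic hits, 1,500 wild-type HCT-116 cells per well, plated the day before, receive test compounds for 2hr at 37 C before CellTiter-Glo reagent and a luminescence read.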

Assay [7] is described as follows: qHTS assay to identify small molecule agonists of the sonic hedgehog signaling (Shh) pathway (AID 1259368; calls by dose curve; further: nearly all actives have a fitted effect of over 15% in size; further: potency means the concentration at half of the fitted maximal effect). Summed up:
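Mouse fibroblast (NIH/3T3) reporter cells with stably integrated Gli1-Luc were treated 24 hr with compound; firefly luciferase luminescence served as the read-out.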

Assay [8] is described as follows: qHTS assay to identify small molecule phospholipidosis (PLD) inducers (AID 1259344; active means well fitted curve in the direction sought with a large enough effect; an effect the other way counts as inactive or inconclusive). Summed up:
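Phospholipidosis is scored by imaging LipidTOX-stained pits in HepG2 cells exposed to compound for 24 h at 37 C; pit counts and integrated intensities per well and per cell serve as outputs.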

A short description of assay [9]: qHTS assay to identify small molecule agonists of the sonic hedgehog signaling (Shh) pathway - cell viability counter screen (AID 1259366). Further: nearly all actives have a fitted effect of over 50% in size. Further: potency means the concentration at half of the fitted maximal effect. The essentials:
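Fluorescence from CellTiter-Fluor reports live cells in this counter screen. NIH/3T3-derived Gli1-Luc reporter cells receive test compounds for 24hr at 37C; reagent goes in at 23hr.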

Assay [10] is described as follows: qHTS assay to identify small molecule antagonists of the sonic hedgehog signaling (Shh) pathway - cell viability counter screen (AID 1259367). Further: nearly all actives have a fitted effect of over 55% in size. Further: potency means the concentration at half of the fitted maximal effect. The essentials:
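Cells: 3T3 Gli1-Luc, 2,000/well, 4 hr pre-incubation. Compounds in DMSO, then conditioned medium. Incubation 24 hr, 37C, 5% CO2. CellTiter-Fluor at 23 hr, 1 hr, fluorescence.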

Several values for one entry are separate records, joined by “and”; a condition that tells them apart may be missing. Equal values may be shown once. Inconclusive results are not listed. More than one record can exist for a structure, and the calls need not agree. Activity calls are given as the source filed them. Unless noted, the call rests on the fitted dose curve; in most records, active means well fitted curve in the direction sought with a large enough effect in the repeat runs; inconclusive means weak or mixed curves; inactive means no such curve, though single readings can be large; an effect the other way counts as inactive or inconclusive.

Estrogen receptor (Homo sapiens), sequence (P03372 whole entry, looked up): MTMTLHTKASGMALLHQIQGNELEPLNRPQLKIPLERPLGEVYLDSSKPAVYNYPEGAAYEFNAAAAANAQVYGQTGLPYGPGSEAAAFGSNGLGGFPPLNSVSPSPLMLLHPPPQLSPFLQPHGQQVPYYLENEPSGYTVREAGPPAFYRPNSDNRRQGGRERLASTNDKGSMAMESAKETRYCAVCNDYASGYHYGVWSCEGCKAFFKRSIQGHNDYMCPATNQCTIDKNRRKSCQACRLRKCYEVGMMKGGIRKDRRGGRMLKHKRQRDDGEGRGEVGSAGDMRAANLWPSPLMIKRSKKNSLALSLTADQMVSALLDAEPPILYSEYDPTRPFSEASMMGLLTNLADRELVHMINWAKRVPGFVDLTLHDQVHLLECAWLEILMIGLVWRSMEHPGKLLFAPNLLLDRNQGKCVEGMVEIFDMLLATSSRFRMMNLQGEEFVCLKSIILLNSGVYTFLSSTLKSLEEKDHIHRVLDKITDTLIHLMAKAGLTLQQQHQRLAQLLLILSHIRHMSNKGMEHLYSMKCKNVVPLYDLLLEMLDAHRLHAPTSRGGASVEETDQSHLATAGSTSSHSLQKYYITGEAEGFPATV
Androgen receptor (Homo sapiens), sequence (P10275 whole entry, looked up): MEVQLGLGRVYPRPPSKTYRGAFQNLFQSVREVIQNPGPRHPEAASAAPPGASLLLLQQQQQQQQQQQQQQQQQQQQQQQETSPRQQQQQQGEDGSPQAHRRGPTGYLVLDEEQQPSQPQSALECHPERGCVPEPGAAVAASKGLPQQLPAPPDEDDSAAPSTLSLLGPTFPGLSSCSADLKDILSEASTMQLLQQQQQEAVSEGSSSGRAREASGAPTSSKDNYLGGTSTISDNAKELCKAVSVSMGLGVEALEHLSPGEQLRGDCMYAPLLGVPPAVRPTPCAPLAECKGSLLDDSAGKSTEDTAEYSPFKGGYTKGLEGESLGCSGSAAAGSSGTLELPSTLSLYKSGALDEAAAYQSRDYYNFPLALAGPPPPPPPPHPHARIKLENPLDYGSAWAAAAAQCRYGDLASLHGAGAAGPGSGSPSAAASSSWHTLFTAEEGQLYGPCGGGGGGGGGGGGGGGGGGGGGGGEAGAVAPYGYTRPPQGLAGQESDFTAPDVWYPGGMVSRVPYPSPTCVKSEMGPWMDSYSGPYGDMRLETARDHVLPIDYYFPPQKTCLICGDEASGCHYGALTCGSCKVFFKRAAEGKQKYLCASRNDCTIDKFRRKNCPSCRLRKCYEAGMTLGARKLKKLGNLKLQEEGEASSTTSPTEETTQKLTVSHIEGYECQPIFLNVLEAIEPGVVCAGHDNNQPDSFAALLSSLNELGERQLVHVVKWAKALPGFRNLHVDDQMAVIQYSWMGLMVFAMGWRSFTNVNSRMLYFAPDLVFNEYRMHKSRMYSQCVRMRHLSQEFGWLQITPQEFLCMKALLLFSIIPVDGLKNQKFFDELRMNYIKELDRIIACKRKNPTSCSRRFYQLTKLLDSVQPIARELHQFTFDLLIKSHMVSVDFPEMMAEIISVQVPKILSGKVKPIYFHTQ

Consider `Nc1ncn([C@@H]2O[C@H](CO)[C@@H](O)[C@H]2O)c(=O)n1`, for which the Potency result in [1], in assay [2], in assay [4], in assay [5] and in [7] was “inactive” throughout. For the same molecule, the Potency in [3] is 4.33 µM (active) and 3.76 µM (active). For the same molecule, the molecule was classed as inactive in assay [6].

On to `O=C(COc1ccc(Cl)cc1)N1CCN(Cc2ccc3c(c2)OCO3)CC1`, for which the Potency entry in [1], in assay [2], in [8], in assay [5], in [9] and in assay [10] was “inactive” throughout. In addition, in assay [7], the Potency entry is “inactive”. Besides, the Potency in [4] is 48.6 µM (active) and 29.8 µM (active). The call in assay [6] was inactive.

In the case of `c1ccc2sc(SSN3CCOCC3)nc2c1`, the Potency entry in [1], in [2], in assay [4], in assay [5] and in [7] was “inactive” in each case. The result in assay [6] was inactive. In addition, the Potency is 48.5 µM (active) in assay [9] and 54.4 µM (active) in assay [10].

`COc1ccc(OC)c(C(O)CNC(=O)CN)c1` (stereo not given): the Potency entry in assay [1], in assay [2], in [4], in assay [5], in assay [9] and in [10] was “inactive” throughout. The Potency entry in assay [7] is “inactive”. The molecule was classed as inactive in assay [6].

Turning to `CCCCC(CC)COC(=O)c1ccc(N(C)C)cc1` (stereo not given), the Potency result in [1], in assay [2], in [4], in assay [8], in [5] and in [9] was “inactive” throughout. Also, the Potency entry in assay [10] and in assay [7] was “inactive” in each case. In addition, the result in [6] was inactive.

With `CC(C)=CCCC(C)CCO` (stereo not given), the Potency entry in assay [1], in [2], in assay [4], in assay [5], in assay [9] and in assay [10] was “inactive” in each case. Besides, in [7], the Potency entry is “inactive”. For the same molecule, in assay [6], the outcome was inactive.

As for `Cc1ccc2c(n1)Oc1ccc(C(C)C(=O)OCC(=O)N(C)C)cc1C2` (stereo not given), the Potency result in assay [1], in assay [2], in [3], in [4], in assay [9] and in assay [10] was “inactive” throughout. The Potency result in [7] is “inactive”. In [5], the Potency is 11.9 µM (active) and 9.44 µM (active). In addition, the molecule was called inactive in assay [6].

Take `CN(C)CCN(Cc1cccs1)c1ccccn1`: the Potency entry in [1], in [2], in assay [4], in assay [5], in [10] and in assay [7] was “inactive” in each case.

Take `OC(CCl)CCl`: the Potency entry in assay [1], in assay [2], in assay [4], in [5], in assay [10] and in assay [7] was “inactive” each time. The call in assay [6] was inactive.

For the molecule `CC(C)OC=O`, the Potency entry in assay [1], in assay [2], in assay [4], in assay [5], in [9] and in [10] was “inactive” throughout. The Potency result in assay [7] was “inactive”.

`CCC(C)OC(=O)c1ccc(O)cc1` (stereo not given): the Potency result in assay [1], in [2], in [4], in assay [9], in assay [10] and in [7] was “inactive” in each case. Further, in assay [6], the outcome was inactive.

Consider `C[C@]12CC[C@H]3[C@@H](CCC4=CC(=O)CC[C@@]43C)[C@@H]1CC[C@@H]2C(=O)CO`, for which the Potency entry in assay [1], in assay [2], in assay [4], in [5], in assay [10] and in [7] was “inactive” in each case. Besides, in assay [6], the molecule was called inactive.

Take `C[C@]12CCC(=O)C=C1CC[C@@H]1[C@@H]2C(=O)C[C@@]2(C)[C@H]1CC[C@]2(O)C(=O)CO`: the Potency entry in assay [1], in assay [2], in assay [4], in [8], in assay [5] and in assay [10] was “inactive” in each case. Further, the Potency result in [7] is “inactive”.

Regarding `CC(CCC(=O)O)(c1ccc(O)cc1)c1ccc(O)cc1`, the Potency result in assay [1], in assay [2], in [4], in [5], in [9] and in [10] was “inactive” each time. Besides, in [7], the Potency result is “inactive”. Also, the molecule was called inactive in assay [6].

Consider `Nc1ccccc1N`, for which the Potency entry in assay [1], in assay [2] and in [10] was “inactive” each time. Moreover, the Potency result in assay [4] was “inactive and 54.5 µM (active)”; in assay [5], 19.8 µM (active); in [7], 788 nM (active) and 13.7 µM (active). Also, the outcome in [6] was inactive.

Consider `O=C(/C=C/c1ccccc1)OCc1ccccc1`, for which the Potency result in [1], in assay [4], in assay [5], in assay [9], in assay [10] and in assay [7] was “inactive” each time.

`Nc1ccc(Nc2ccccc2)cc1`: the Potency result in [1], in assay [4], in assay [5] and in [7] was “inactive” throughout. Moreover, the Potency in assay [9] is 61.1 µM (active); in assay [10] it was 48.6 µM (active).

For `CCCCC(CC)COCC1CO1` (stereo not given), the Potency entry in assay [1], in assay [4], in [5], in assay [10] and in assay [7] was “inactive” each time. Further, in assay [6], the result was inactive.

With `NC=O`, the Potency entry in [1], in [5], in assay [9], in assay [10] and in [7] was “inactive” throughout.

As for `c1ccc(Nc2ccccc2)cc1`, the Potency result in assay [1], in assay [5], in assay [10] and in assay [7] was “inactive” in each case. Further, in assay [6], the outcome was inactive.

With `O=C1OC2(c3cc(Br)c(O)c(Br)c3Oc3c2cc(Br)c(O)c3Br)c2c(Cl)c(Cl)c(Cl)c(Cl)c21`, the Potency was 8.64 µM (active) and 23.4 µM (active) in [1]; 3.86 µM (active) and 14.8 µM (active) in assay [10]. For the same molecule, the Potency entry in assay [5] and in assay [7] was “inactive” each time. In addition, the molecule was classed as inactive in [6].

For `CC(C)OC(=O)C(C)(C)Oc1ccc(C(=O)c2ccc(Cl)cc2)cc1`, the Potency result in assay [1], in assay [5], in [10] and in assay [7] was “inactive” in each case. The Potency was 43.3 µM (active) and 29.8 µM (active) in [3]; 61.1 µM (active) and inactive in [4].

`C/C=C/C(=O)O`: the Potency result in assay [1], in assay [5], in assay [9], in assay [10] and in assay [7] was “inactive” in each case. Besides, the molecule was classed as inactive in assay [6].

On to `CCCCCCCCCC(=O)OC`, for which the Potency entry in [1], in assay [2], in assay [5], in [9], in assay [10] and in assay [7] was “inactive” in each case.

Turning to `CC(=O)C1(C)CC2=C(CCCC2(C)C)CC1C` (stereo not given), the Potency entry in assay [1], in assay [3], in [5], in [10] and in assay [7] was “inactive” each time. Also, the result in assay [6] was inactive.

In the case of `O=C(Nc1ccc(Cl)cc1)Nc1ccc(Cl)c(Cl)c1`, the Potency is 21.7 µM (active) and 23.7 µM (active) in assay [2]; 17.1 µM (active) and 13.7 µM (active) and 13.3 µM (active) in assay [3]; 21.6 µM (active) and 12.2 µM (active) and 16.8 µM (active) in assay [4]. The Potency entry in assay [8], in assay [5], in [9], in assay [10] and in assay [7] was “inactive” in each case. The molecule was called inactive in [6].
